# Reference: the supplement of paper PMC6555819
# What was measured:
# Test in all cases: PBM binding z-score (relative to random genomic background probes); higher = stronger binding; sequences stand for … in GC…GCGATTGACAGCGTAGAATGAAGG
# [1] = test system: FXR:RXRa (NR concentration 270 nM, RXRa partner concentration 90 nM)
# In short: (§1)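 Antibodies against each partner of ligand-free nuclear receptor dimers (one per run) detected binding on custom Agilent 4×180K protein-binding microarrays after 1 h incubation. The double-stranded probes had 34-nt variable regions carrying direct-repeat seeds, single-nucleotide variants, half-site ablations and random human genomic background sequences. Binding z-scores, from regression-normalized fluorescence, use the random background probes as reference.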
# [2] = test system: LXRa:RXRa (NR concentration 270 nM, RXRa partner concentration 90 nM)
# In short: as §1
# [3] = test system: LXRa homodimer (NR concentration 270 nM)
# In short: as §1
# [4] = test system: LXRb:RXRa (NR concentration 270 nM, RXRa partner concentration 90 nM)
# In short: as §1
# [5] = test system: LXRb homodimer (NR concentration 270 nM)
# In short: as §1
# [6] = test system: PPARa:RXRa (NR concentration 270 nM, RXRa partner concentration 90 nM)
# In short: as §1
# [7] = test system: PPARg:RXRa (NR concentration 180 nM, RXRa partner concentration 90 nM)
# In short: as §1
# [8] = test system: PPARg:RXRa 270nM:90nM, anti-RXR (NR concentration 270 nM, RXRa partner concentration 90 nM)
# In short: as §1
# [9] = test system: PPARg:RXRa 30nM:10nM, anti-RXR (NR concentration 30 nM, RXRa partner concentration 10 nM)
# In short: as §1
# [10] = test system: PPARg:RXRa 90nM:30nM, anti-RXR (NR concentration 90 nM, RXRa partner concentration 30 nM)
# In short: as §1
# [11] = test system: PPARg:RXRa DBDmut IVT, anti-RXR (DBD mutation: RXRa K156A/R161A, NR concentration 270 nM, RXRa partner concentration 90 nM)
# In short: as §1
# [12] = test system: PPARg:RXRa IVT, anti-PPARg (NR concentration 270 nM, RXRa partner concentration 90 nM)
# In short: as §1
# [13] = test system: PPARg DBDmut:RXRa IVT, anti-PPARg (DBD mutation: PPARg1 K132A/R137A, NR concentration 270 nM, RXRa partner concentration 90 nM)
# In short: as §1
# [14] = test system: PPARg DBDmut IVT, anti-PPARg (DBD mutation: PPARg1 K132A/R137A, NR concentration 270 nM)
# In short: as §1
# [15] = test system: PPARg homodimer (NR concentration 180 nM)
# In short: as §1
# [16] = test system: PXR:RXRa (NR concentration 270 nM, RXRa partner concentration 90 nM)
# In short: as §1
# [17] = test system: PXR homodimer (NR concentration 270 nM)
# In short: as §1
# [18] = test system: RARa:RXR (NR concentration 270 nM, RXRa partner concentration 90 nM)
# In short: as §1
# [19] = test system: RARa homodimer (NR concentration 270 nM)
# In short: as §1
# [20] = test system: RARb:RXRa (NR concentration 270 nM, RXRa partner concentration 90 nM)
# In short: as §1
Sequence,PBM binding z-score [1],PBM binding z-score [2],PBM binding z-score [3],PBM binding z-score [4],PBM binding z-score [5],PBM binding z-score [6],PBM binding z-score [7],PBM binding z-score [8],PBM binding z-score [9],PBM binding z-score [10],PBM binding z-score [11],PBM binding z-score [12],PBM binding z-score [13],PBM binding z-score [14],PBM binding z-score [15],PBM binding z-score [16],PBM binding z-score [17],PBM binding z-score [18],PBM binding z-score [19],PBM binding z-score [20]
TCTTGTAGATCAGCAGGTTAATAAAGCTGGCCAA,0.186,0.321,-0.0562,0.223,-0.339,0.462,-0.26,1.38,2.55,1.7,1.69,0.368,0.134,0.645,-0.332,0.185,-0.721,0.556,0.0648,0.000915
CAAACTAGGTCAAGAGGGCAAAGTCCGCTTCCCG,4.55,4,1.14,2.47,0.164,5.21,8.68,7.36,5.56,7.15,8.35,8.37,4.28,1.48,3.42,2.98,0.703,3.96,1.19,4.53
AGTCAAAGTTCAGGTCGAGGTAACGTAAAGCACG,4.82,4.08,1.87,2.47,0.819,3.6,4.74,4.74,2.07,3.97,-0.195,2.16,0.434,0.251,2.76,3.53,2.14,3.43,1.49,4.47
CCTAGTAGGTCAAGGTCACACACGCTATAGGTAC,6.32,5.5,2.71,4.64,1.12,5.98,9.25,7.51,5.53,7.55,8.26,7.96,1.56,0.61,3.98,4.96,1.81,5.14,2.09,5.1
CCTCCTGGGCCATCAGGTCATTGATATCAACGTT,1.24,0.991,0.788,1.31,0.0311,1.73,0.38,1.29,-0.255,0.67,0.202,1.81,-1.18,-0.736,0.643,1.34,0.852,2.16,-0.969,1.99
CGAACTAGGTCAGAACTGGACAGTGAAGGATGAT,0.671,0.375,-0.326,0.262,-0.439,3.26,5.1,4.49,1.77,3.68,6.94,7.08,2.69,3.66,1.37,0.313,-0.282,0.591,-0.224,2.71
CCGACTGGGGCAACGTTACCATAACGCACAGCCA,-0.667,-0.521,-0.397,-0.465,-1.01,0.0876,1.64,0.667,-0.502,-0.136,4.02,3.62,-0.725,-0.25,-0.224,-0.885,-0.271,-0.695,-0.177,0.224
ATCTCTAGGTAAATATAGTTCAGTGAATGCAAAT,0.614,5.89,1.51,2.5,1.12,0.691,1.16,0.903,1.13,1.05,1.8,1.91,1.61,1.65,1.19,1.38,0.957,0.923,1.21,0.851
CCTGCTGGGCCAAGGTCATTGATCAGTCAAAGCA,3.6,3.06,0.626,2.99,-0.84,3.64,1.23,2.56,-0.0774,1.46,0.105,1.18,-1.48,-1.47,2.84,3.79,1.84,3.92,-0.536,3.48
ACAGCCAGGTGAGTGAAGGTAACTCAGCTGGACG,0.0409,-0.362,-0.936,-0.925,-1.03,-0.248,0.164,-0.463,-0.822,-0.5,0.411,0.424,-0.718,-0.566,-0.774,-0.607,-0.722,-0.11,-0.431,0.179
AGTCAAAGTTCATCTACGTAACGTAAGATATGCT,6.79,6.21,5.33,3.97,1.6,4.77,6.55,6.3,3.58,5.65,0.41,2.74,1.46,1.88,2.94,4.96,4.87,3.51,1.69,4.85
ATCGAAAGGCCGACGAGGTGAGTATACACCGTTT,0.135,-0.127,-0.565,-0.439,-0.414,-0.0782,0.686,-0.414,-0.0742,-0.119,-0.57,0.479,0.035,0.014,-0.108,-0.0744,-0.0811,0.0866,-0.372,1.33
GCTCGTTGGTCAGTAAAAGGTCACACACCGGTCG,3.94,4.86,5.11,4.22,1.19,4.89,3.34,4.93,2.81,4.52,0.994,2.63,0.257,0.405,4.91,5.35,1.21,6.7,2.93,4.48
CCGAGTAGGTTATGGGTCATTCAGGCAACGGTGA,2.41,2.13,0.794,2.57,0.212,4.37,7.07,6.9,5.78,6.93,3.95,4.54,-0.0117,-0.483,1.77,2.17,0.442,3.06,1.09,2.3
AGAATGAGGTGACCAAAGATCAGGGAAACGCTTG,0.916,0.957,-0.26,0.478,-0.291,2.24,2.48,2.2,0.478,1.46,4.37,4.21,0.497,0.08,0.216,0.534,-0.16,0.899,-0.253,1.3
GGAACGAGGGCAAGTTGATAGTAGAGTTTGATGG,0.866,0.53,-0.29,0.413,-0.108,1.74,1.01,0.848,0.216,0.579,3.65,2.79,0.241,-0.486,0.584,0.965,1.17,0.509,0.408,2.76
TCTGATAGGTCAGTTGGTCAGCTAACGAGCTGCC,2.27,2.12,0.378,1.59,0.846,2.67,1.19,2.4,2.52,2.3,2.34,2.26,-0.134,1.25,1.43,0.816,-0.173,1.01,-0.0552,3.63
GCATACAGGTGAAACGCAGGTAACTCAGGGTGGC,-0.0721,0.132,-0.487,-0.143,-0.74,1.35,1.04,0.609,-0.12,0.232,3.57,1.78,-0.446,-0.192,-0.115,-0.254,-0.513,0.243,-0.373,0.744
CATACAGGGTCAGCTAGCCCAGAGTAGGGACGGC,4.68,3.03,-0.244,2.21,0.0889,4.36,3.35,2.84,0.528,1.8,0.792,2.19,0.206,-0.0933,1.48,2.1,-0.17,3.11,0.642,4.01
CGTCCAAGGTTAGCAGGTCAGTGAAAGCGACGTG,1.34,1.26,-0.0811,0.92,-0.45,2.44,1.18,2.08,-0.171,1.04,2,2.5,-0.8,-0.782,1.06,1.18,-0.346,2.01,-0.223,3.08
GCTCGGAGGACAAGGCCAGAGCTTTGTCCGTAGA,-0.721,-1.04,-0.948,-1.4,-1.59,-1.69,-1.44,-1.18,-1.47,-1.57,-1.3,-0.505,-1.72,-1.33,-1.33,-1.03,-0.879,-0.936,-1.54,0.806
AGTCAAAGTTCATCTAGTTAACGTAAGATATGCT,6.78,6.1,5.42,3.68,2.06,4.77,6.49,5.96,3.55,5.46,0.113,2.78,1.61,1.25,3.6,5.26,9.11,3.45,2.15,4.85
TCTAGTTGGTCAAAGGTCACTCACTCGAAATGCG,5.38,5.18,3.77,5.13,2.23,6.16,11.5,10,10.6,12.1,3.67,6.11,2.62,1.66,4.97,5.78,1.56,7.3,3.14,4.93
TCATATAGGTAAACAGGTCAAAGTCCGTAAGTTA,2.74,3.19,2.04,3.12,0.433,4.55,5.08,5.37,4.97,5.43,5.17,5.48,3.64,1.86,2.44,2.77,0.953,3.52,1.47,2.8
CGAACTAGGTCAGAACAGAACAGTGAAGGATGAT,0.766,0.278,-0.166,0.401,-0.644,2.7,5.43,4.46,1.89,3.74,7.54,7.16,1.34,0.4,0.811,-0.0344,0.00344,0.194,-0.0462,2.8
CCTAGTTGGTAAGGAGGTCACACACCGGATATGA,3.14,3.17,1.87,3.13,0.74,4.19,3.16,3.39,1.34,2.68,1.63,4.06,0.9,0.468,2.82,3.83,1.4,4.14,1.52,3.04
AATAGCAGGCCAAGTTTGGGTCACTCAAACAAAG,0.16,0.399,-0.166,0.913,-0.947,1.72,0.314,0.478,-0.511,0.171,1.2,1.95,-0.692,-0.417,0.551,1.05,-0.42,1.79,-0.848,1.98
TCGAGTAGGTTAGGGTCATTCAGAATGGCGTCGA,4.57,3.41,0.537,3.62,-0.146,4.66,3.15,4.16,2.2,3.52,2.47,2.77,-0.28,0.496,2.22,4.55,2.03,5.08,0.43,3.08
